This is an account of results in the supplement of paper PMC10849652.

About 7,900 targets were measured; listed, in parts, are those with a hit and a random draw of the rest. About 0.6% of all pairs of compound and target were hits. A number with no mark means an inactive call.

Holding throughout (assay): log2 fold change, soluble protein after heating vs DMSO (PISA); higher = thermal stabilisation; K562 cells, 10 uM, 30 min; active = over 0.2 and 3.5 SD of the protein, either way, in both replicates (recomputed)
Compound in assay [1]: NC(=O)Nc1cc(-c2cccc(F)c2)sc1C(=O)N[C@H]1CCCNC1
The method in brief: (§1)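 K562 cells (2×10^6 cells/mL) were treated with 10 μM compound for 30 min, and aliquots were heated for 3 min over 48°C-58°C. Pooled aliquots were extracted in PBS with 0.5% NP-40 at 4°C, and the supernatant after 21,000xg for 90 min was measured by TMTpro 16plex LC-MS/MS with channel sums equalised. Reported thermal stability, relative to control samples and from duplicates, is a log2 fold change.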

Compound in assay [2]: NC(=O)c1cnc(N[C@@H]2CCCC[C@@H]2N)nc1Nc1cccc(-n2nccn2)c1
In short, it runs like this: as §1

Compound in assay [3]: NC1(c2ccc(-c3nc4ccn5c(=O)[nH]nc5c4cc3-c3ccccc3)cc2)CCC1
The method in brief: as §1

Compound in assay [4]: NCC(=O)Nc1ccc(-n2nc(C(F)(F)F)cc2-c2ccc3c(ccc4ccccc43)c2)cc1
The method in brief:
as §1

Compound in a further assay: Nc1ccccc1NC(=O)c1ccc(CNC(=O)OCc2cccnc2)cc1 [entinostat]
In short, it runs like this:
as §1

Compound in the next assay: O=C(CCCCCCC(=O)Nc1ccccc1)NO [vorinostat]
In short, it runs like this:
as §1

Compound in another assay: O=C(CCCCCCNC(=O)c1cnc(N(c2ccccc2)c2ccccc2Cl)nc1)NO [citarinostat]
The method in brief: as §1

Compound in the next assay: O=C(O)c1ccc2c(c1)nc(Nc1cccc(Cl)c1)c1ccncc12 [silmitasertib]
The method in brief: as §1

Compound in assay [5]: O=C1NC(=O)C(c2cnc3ccccn23)=C1c1cn2c3c(cc(F)cc13)CN(C(=O)N1CCCCC1)CC2
In short, it runs like this:
as §1

Compound in assay [6]: c1cc(OCCN2CCCCC2)cc(-c2n[nH]c3ccc(-c4nnc[nH]4)cc23)c1
In short, it runs like this:
as §1

Compound in a further assay: c1cn2cc(-c3ccc4cn[nH]c4c3)nc(Nc3ccc(N4CCOCC4)cc3)c2n1 [entospletinib]
In short, it runs like this:
as §1

UniProt P31641, sequence (P31641 whole entry, looked up): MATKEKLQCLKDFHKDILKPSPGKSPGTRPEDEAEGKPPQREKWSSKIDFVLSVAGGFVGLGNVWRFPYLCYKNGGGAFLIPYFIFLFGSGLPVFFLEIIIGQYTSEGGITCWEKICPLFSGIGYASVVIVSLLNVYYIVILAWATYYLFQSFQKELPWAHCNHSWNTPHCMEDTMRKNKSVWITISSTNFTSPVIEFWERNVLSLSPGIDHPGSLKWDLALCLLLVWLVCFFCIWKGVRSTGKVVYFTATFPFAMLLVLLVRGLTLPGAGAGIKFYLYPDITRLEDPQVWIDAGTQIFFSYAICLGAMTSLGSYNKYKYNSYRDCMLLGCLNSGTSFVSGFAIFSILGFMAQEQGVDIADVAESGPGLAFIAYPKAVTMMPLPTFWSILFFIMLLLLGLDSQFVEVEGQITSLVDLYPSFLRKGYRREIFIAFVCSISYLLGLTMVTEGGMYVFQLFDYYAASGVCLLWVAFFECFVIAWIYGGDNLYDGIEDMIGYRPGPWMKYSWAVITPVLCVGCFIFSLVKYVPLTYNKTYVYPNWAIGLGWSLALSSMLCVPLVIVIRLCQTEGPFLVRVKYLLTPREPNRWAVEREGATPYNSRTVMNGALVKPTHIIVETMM
UniProt Q96DI7, sequence (Q96DI7 whole entry, looked up): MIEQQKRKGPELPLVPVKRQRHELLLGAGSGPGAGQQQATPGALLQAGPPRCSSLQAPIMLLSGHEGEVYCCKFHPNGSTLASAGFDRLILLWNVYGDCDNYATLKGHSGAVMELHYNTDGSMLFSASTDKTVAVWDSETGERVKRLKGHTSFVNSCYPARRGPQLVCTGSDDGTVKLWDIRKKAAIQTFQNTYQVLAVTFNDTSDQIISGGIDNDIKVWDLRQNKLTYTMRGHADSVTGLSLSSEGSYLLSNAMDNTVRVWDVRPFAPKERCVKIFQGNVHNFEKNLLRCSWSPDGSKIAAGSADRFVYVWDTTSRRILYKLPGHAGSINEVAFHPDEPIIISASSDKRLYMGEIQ
UniProt P23497, sequence (P23497 whole entry, looked up): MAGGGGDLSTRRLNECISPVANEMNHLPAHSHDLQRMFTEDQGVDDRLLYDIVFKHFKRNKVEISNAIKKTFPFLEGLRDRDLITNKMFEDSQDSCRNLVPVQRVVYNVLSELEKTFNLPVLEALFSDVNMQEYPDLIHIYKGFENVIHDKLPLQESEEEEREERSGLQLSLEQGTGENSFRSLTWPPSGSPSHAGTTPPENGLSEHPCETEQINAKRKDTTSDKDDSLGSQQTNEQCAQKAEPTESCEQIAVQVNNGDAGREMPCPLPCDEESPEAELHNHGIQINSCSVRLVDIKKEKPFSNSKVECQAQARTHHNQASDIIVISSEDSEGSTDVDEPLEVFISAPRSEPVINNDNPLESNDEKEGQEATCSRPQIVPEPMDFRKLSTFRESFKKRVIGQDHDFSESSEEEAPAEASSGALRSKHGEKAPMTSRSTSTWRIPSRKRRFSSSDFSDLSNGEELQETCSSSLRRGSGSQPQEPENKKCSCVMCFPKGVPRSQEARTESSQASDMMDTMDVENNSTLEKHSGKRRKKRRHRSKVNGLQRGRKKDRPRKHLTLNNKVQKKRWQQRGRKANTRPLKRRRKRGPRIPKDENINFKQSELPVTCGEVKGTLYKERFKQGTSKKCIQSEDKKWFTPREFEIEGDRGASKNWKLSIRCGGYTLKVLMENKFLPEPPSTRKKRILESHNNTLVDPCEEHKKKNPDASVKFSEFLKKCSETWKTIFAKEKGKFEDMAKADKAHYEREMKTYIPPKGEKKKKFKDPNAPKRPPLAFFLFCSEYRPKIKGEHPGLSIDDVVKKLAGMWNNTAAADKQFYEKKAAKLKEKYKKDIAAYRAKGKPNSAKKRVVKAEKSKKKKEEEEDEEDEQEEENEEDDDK
UniProt Q9Y5X3, sequence (Q9Y5X3 whole entry, looked up): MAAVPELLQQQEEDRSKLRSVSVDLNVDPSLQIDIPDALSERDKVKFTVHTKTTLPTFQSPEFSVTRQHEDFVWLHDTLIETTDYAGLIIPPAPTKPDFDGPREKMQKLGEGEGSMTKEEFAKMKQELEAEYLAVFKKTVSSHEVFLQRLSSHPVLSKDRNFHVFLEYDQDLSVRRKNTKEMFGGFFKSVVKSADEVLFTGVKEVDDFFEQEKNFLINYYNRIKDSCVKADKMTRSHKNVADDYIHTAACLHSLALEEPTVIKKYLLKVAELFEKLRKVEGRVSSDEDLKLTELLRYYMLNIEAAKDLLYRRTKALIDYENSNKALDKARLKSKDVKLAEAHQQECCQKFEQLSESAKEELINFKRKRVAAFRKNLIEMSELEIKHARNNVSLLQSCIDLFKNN
UniProt P05455, sequence (P05455 whole entry, looked up): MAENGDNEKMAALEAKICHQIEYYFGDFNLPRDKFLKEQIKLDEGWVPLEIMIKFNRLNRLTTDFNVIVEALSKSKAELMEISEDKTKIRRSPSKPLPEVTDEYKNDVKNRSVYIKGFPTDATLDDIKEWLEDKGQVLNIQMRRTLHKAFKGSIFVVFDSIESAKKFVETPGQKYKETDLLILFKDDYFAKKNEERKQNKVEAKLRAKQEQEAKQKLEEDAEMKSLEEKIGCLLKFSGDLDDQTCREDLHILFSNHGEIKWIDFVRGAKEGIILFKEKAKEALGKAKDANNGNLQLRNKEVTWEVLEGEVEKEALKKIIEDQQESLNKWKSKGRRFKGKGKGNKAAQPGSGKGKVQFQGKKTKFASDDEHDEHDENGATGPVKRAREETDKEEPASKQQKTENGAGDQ
UniProt Q9NVC3, sequence (Q9NVC3 whole entry, looked up): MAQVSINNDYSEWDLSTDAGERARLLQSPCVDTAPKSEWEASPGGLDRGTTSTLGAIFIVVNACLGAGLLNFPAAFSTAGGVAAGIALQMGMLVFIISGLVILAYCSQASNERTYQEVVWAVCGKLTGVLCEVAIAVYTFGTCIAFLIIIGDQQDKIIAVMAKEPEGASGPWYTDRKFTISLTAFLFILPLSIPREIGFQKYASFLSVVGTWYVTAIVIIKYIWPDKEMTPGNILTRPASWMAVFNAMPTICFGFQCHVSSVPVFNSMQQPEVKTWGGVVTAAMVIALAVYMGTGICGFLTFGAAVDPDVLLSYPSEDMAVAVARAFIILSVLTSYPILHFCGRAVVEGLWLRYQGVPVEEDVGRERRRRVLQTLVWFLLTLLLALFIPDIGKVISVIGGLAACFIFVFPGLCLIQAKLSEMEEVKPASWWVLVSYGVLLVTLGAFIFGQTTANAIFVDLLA
UniProt Q9P289, sequence (Q9P289 whole entry, looked up): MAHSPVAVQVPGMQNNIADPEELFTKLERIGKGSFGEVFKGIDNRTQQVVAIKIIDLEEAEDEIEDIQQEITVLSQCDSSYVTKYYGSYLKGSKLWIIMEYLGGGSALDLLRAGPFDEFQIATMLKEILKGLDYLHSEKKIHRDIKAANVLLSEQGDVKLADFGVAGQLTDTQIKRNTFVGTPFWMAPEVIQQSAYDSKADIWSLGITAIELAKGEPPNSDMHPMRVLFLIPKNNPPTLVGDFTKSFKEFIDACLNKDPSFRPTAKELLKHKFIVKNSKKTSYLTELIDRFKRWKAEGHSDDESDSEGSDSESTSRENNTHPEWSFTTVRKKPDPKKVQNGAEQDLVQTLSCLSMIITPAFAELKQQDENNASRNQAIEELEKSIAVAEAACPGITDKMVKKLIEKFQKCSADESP
UniProt Q9Y5M8, sequence (Q9Y5M8 whole entry, looked up): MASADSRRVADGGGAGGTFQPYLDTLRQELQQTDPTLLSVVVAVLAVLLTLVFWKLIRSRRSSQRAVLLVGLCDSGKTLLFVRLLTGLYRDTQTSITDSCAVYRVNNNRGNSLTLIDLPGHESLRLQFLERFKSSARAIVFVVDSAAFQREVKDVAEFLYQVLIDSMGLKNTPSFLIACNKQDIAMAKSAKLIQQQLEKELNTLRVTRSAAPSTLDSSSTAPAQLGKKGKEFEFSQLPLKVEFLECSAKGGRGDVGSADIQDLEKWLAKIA
UniProt Q9Y5W9, sequence (Q9Y5W9 whole entry, looked up): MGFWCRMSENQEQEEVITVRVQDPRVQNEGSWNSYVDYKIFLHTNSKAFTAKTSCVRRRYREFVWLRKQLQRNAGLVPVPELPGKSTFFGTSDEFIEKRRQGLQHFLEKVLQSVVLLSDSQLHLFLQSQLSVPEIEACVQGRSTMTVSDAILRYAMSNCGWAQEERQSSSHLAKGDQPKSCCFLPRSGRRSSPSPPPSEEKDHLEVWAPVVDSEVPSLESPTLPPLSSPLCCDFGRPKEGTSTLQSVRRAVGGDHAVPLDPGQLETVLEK
UniProt O76094, sequence (O76094 whole entry, looked up): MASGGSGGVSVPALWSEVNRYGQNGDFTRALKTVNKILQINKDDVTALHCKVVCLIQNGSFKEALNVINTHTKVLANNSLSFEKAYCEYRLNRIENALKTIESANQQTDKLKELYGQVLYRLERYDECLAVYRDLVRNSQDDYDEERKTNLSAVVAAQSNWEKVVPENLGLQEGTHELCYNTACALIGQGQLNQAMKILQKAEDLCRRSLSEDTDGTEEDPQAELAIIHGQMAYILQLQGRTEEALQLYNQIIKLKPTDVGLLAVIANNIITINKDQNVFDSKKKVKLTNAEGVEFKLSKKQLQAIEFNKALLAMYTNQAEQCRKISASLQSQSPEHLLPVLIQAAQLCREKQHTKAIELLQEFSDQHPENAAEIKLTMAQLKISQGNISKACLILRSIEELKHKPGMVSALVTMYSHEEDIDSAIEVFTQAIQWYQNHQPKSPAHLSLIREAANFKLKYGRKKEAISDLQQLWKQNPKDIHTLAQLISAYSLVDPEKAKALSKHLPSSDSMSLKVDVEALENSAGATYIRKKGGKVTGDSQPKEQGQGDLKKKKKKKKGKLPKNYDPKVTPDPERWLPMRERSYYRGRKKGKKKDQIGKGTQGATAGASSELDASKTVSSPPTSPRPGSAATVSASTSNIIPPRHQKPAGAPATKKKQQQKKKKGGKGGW

As to SNRNP40 (UniProt Q96DI7), the log2 fold change was 0.017 in assay [1]; -0.017 in assay [2]; 0.065 in [3]; -0.011 in assay [4]; -0.067 with entinostat; -0.018 with vorinostat. The log2 fold change was -0.008 with citarinostat; 0.058 in the assay with silmitasertib; 0.04 in assay [5]; -0.121 in assay [6]; -0.025 with entospletinib.
In the case of SLC6A6 (UniProt P31641), the log2 fold change in assay [1] was -0.099; in [2], 0.03; in assay [3], 0.024; in [4], -0.19; with entinostat, -0.031; with vorinostat, -0.059. In addition, the log2 fold change in the assay with citarinostat was 0.065; in the assay with silmitasertib it was 0.039; in assay [5] it was 0.086; in assay [6], 0.269 (active); with entospletinib it was -0.067.
As to SLC25A39 (UniProt Q9BZJ4), the log2 fold change is 0.059 in assay [1]; -0.183 in assay [2]; -0.345 in assay [3]; -0.105 in assay [4]; 0.061 with entinostat; -0.05 in the assay with vorinostat. The log2 fold change was -0.015 in the assay with citarinostat; 0.023 with silmitasertib; 0.073 in [5]; 0.223 in [6]; -0.045 with entospletinib.
In the case of SSB (UniProt P05455), the log2 fold change in assay [1] is -0.018; in assay [2], -0.181; in assay [3], -0.01; in [4], -0.091; with entinostat, 0.039; with vorinostat it was 0.085. Also, the log2 fold change in the assay with citarinostat was 0.02; in the assay with silmitasertib, -0.035; in assay [5], -0.089; in assay [6] it was -0.085; with entospletinib it was -0.051.
Regarding SRPRB (UniProt Q9Y5M8), the log2 fold change was 0.048 in [1]; 0.028 in assay [2]; -0.056 in [3]; -0.038 in assay [4]; 0.045 with entinostat; 0.029 in the assay with vorinostat. Further, the log2 fold change with citarinostat was 0.029; with silmitasertib, -0.007; in assay [5], -0.014; in [6], 0.045; in the assay with entospletinib it was -0.052.
As to SP100 isoform 4 (UniProt P23497), the log2 fold change in assay [1] is 0.03; in [2], -0.007; in assay [3], -0.025; in [4] it was -0.039; in the assay with entinostat, 0.007; in the assay with vorinostat, -0.046. In addition, the log2 fold change with citarinostat was -0.011; in the assay with silmitasertib it was 0.059; in [5], -0.051; in assay [6], 0.02; in the assay with entospletinib, 0.045.
As to SNX11 (UniProt Q9Y5W9), the log2 fold change is -0.052 in assay [1]; -0.277 in assay [2]; -0.378 (active) in [3]; -0.052 in assay [4]; 0.097 with entinostat; 0 with vorinostat. Also, the log2 fold change is 0.233 with citarinostat; 0.025 with silmitasertib; -0.023 in [5]; -0.072 in assay [6]; 0.135 in the assay with entospletinib.
On to SNX5 (UniProt Q9Y5X3), for which the log2 fold change in assay [1] is -0.022; in assay [2], -0.275; in assay [3], -0.332 (active); in [4], -0.037; with entinostat, 0.078; with vorinostat, 0.108. For the same target, the log2 fold change in the assay with citarinostat is 0.09; with silmitasertib, -0.061; in assay [5], -0.006; in assay [6], -0.11; with entospletinib, -0.002.
With STK26 (UniProt Q9P289), the log2 fold change is 0.07 in [1]; -0.005 in assay [2]; -0.111 in assay [3]; -0.057 in [4]; -0.063 with entinostat; 0.034 with vorinostat. The log2 fold change with citarinostat is 0.092; with silmitasertib, 0.069; in assay [5], -0.017; in assay [6], -0.007; with entospletinib, -0.022.
For the target SRP72 (UniProt O76094), the log2 fold change in assay [1] was -0.088; in assay [2] it was -0.054; in assay [3] it was -0.082; in assay [4], -0.128; in the assay with entinostat it was 0.069; with vorinostat, 0.103. In addition, the log2 fold change was 0.095 in the assay with citarinostat; 0.042 with silmitasertib; 0.105 in assay [5]; -0.129 in assay [6]; 0.052 with entospletinib.
SLC38A7 (UniProt Q9NVC3): the log2 fold change in assay [1] was -0.017; in assay [2] it was 0.002; in assay [3], -0.299; in assay [4] it was 0.197; with entinostat it was -0.066; in the assay with vorinostat it was 0.11. Also, the log2 fold change in the assay with citarinostat was 0.085; in the assay with silmitasertib, 0.022; in assay [5], -0.107; in [6], -0.004; in the assay with entospletinib it was 0.004.
